Measured values published in PubChem BioAssay (NCI).
Compounds without any hit were thinned out: in the full panel of roughly 83,000, 20% have a hit.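 Method: cells in 96-well plates; compound added at one concentration; 48 h incubation; percent growth measured; values under 10 scored active.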 Values without a mark were called inactive. Activity calls are given as the source filed them.

Assays:
Assay in all cases: NCI-60 one-dose screen, 48 h (100 = growth as untreated, 0 = no growth, -100 = all killed)
Conditions in all cases: 10 µM unless noted
NCI-H23 lung = test system: NCI-H23 lung
NCI-H226 lung = test system: NCI-H226 lung
NCI-H322M lung = test system: NCI-H322M lung
HOP-62 NSCLC = test system: HOP-62 NSCLC
NCI-H460 lung = test system: NCI-H460 lung
HOP-92 NSCLC = test system: HOP-92 NSCLC
NCI-H522 lung = test system: NCI-H522 lung
A549/ATCC NSCLC = test system: A549/ATCC NSCLC
786-0 renal = test system: 786-0 renal
COLO 205 colon = test system: COLO 205 colon

Structure (SMILES)	growth (NCI-H23 lung)	growth (NCI-H226 lung)	growth (NCI-H322M lung)	growth (HOP-62 NSCLC)	growth (NCI-H460 lung)	growth (HOP-92 NSCLC)	growth (NCI-H522 lung)	growth (A549/ATCC NSCLC)	growth (786-0 renal)	growth (COLO 205 colon)
O=C(CN1C(=O)S/C(=C\c2ccccc2)C1=O)Nc1ccc(C(=O)/C=C/c2cc3ccccc3nc2Cl)cc1	59.3%	92.2%	92.2%	87.6%	88.3%	87.9%	73.3%	88.6%	94.8%	103%
O=C(CCCCCCN1CC(=O)N2[C@@H](c3cccc(Br)c3)c3[nH]c4ccccc4c3C[C@H]2C1=O)NO	43.1%	91.7%	42.2%	30.2%	26.4%	2% (active)	8.55% (active)	59.4%	46.6%	7.27% (active)
O=C(O)CNS(=O)(=O)c1ccc(Oc2ccc(S(=O)(=O)NCC(=O)O)cc2)cc1	101%	107%	101%	91.9%	101%	103%	94.7%	101%	100%	109%
Cc1ccc(/C=C/CC(=O)Nc2ccc(C(=O)Nc3ccc(F)cc3N)cc2)cn1	68.6%	68.6%	74.4%	59.1%	72.1%	22.6%	30.4%	69.2%	75.6%	49.4%
O=C(Nc1cccc(-c2nc(-c3ccc(NC(=O)c4cccs4)cc3Cl)no2)c1)Nc1ccc(NC(=O)C2CC2)c(C(F)(F)F)c1	-49.8% (active)	-46.4% (active)	-5.29% (active)	-44% (active)	-56.9% (active)	-40% (active)	-34.5% (active)	-27.7% (active)	-30.7% (active)	-51.7% (active)
CCOC(=O)C1=C(C)Nc2nnc(Nc3ccccc3)n2C1c1ccccc1 (stereo not given)	72.4%	86.7%	91.2%	81.8%	-28.3% (active)	82.4%	79.2%	48.9%	75.5%	88.9%
CC(=O)Nc1cccc(-n2cnc3cc(-c4ccc(O)cc4)ccc32)c1	47.8%	37.9%	56.6%	38.4%	15.9%	49.5%	-29.8% (active)	50.4%	45.6%	66.3%
COc1cc2cc(Oc3ccc(NC(=O)Nc4cccc(C(F)(F)F)c4)cc3)c(C)nc2cc1OCCN(C)C	91.2%	104%	117%	105%	99.9%	74.7%	102%	96.7%	88.7%	98.5%
C#C[C@]1(O)CC[C@H]2[C@@H]3CC=C4c5sc(C6CC6)nc5CC[C@]4(C)[C@H]3CC[C@@]21C	86.4%	94.6%	84.1%	100%	82.2%	120%	81.6%	72.5%	51.2%	119%
Cc1cc(=O)n2nc(-c3c[nH]c4ccccc34)sc2n1	92.6%	98.6%	93.4%	101%	100%	98.4%	90.4%	96.3%	106%	102%
O=C1CC2(CCOCC2)Oc2ncccc21	72.5%	103%	103%	101%	106%	94.6%	-49.2% (active)	102%	47.7%	-13.7% (active)
COc1ccc(Cn2cc3c(c2-c2cc(OC)c(OC)c(OC)c2)CCCc2cnoc2-3)cc1N	47.1%	66.9%	46.3%	51.1%	11.5%	65.3%	12.5%	43%	38.1%	12.7%
O=C(CN1C(=O)CSC1=O)Nc1ccc(C(=O)/C=C/c2cc3ccccc3nc2Cl)cc1	68.4%	89.1%	96.1%	97.5%	85.7%	94.4%	66.9%	78.2%	73.3%	111%
COc1ccc(CN2C(=O)/C(=C/c3nc(CO)cs3)SC2=S)cc1	92.6%	101%	97.5%	104%	100%	63.4%	35.6%	95.7%	51.2%	118%
Cn1ccnc1C(=O)/C=C/c1ccc(C(=O)Nc2ccc(NC(=O)CCNC(=O)c3csc(Br)n3)cc2)cc1	43.5%	84.5%	66.2%	62.6%	46.2%	103%	29%	64.5%	66.3%	85.7%
Oc1ccc(CSc2nnc(-c3ccc(Cl)cc3)o2)c2cccnc12	27.6%	60.2%	26.1%	21.5%	5.72% (active)	21.8%	32%	19.6%	27.9%	97.4%
CC(=O)Oc1ccc(CCN2C(=O)CSC2=S)cc1	101%	89.4%	99.8%	111%	101%	53.7%	61.7%	106%	79.7%	115%
CN(c1ccc(Br)cc1)S(=O)(=O)c1ccc(-c2cnc(C3CC3)o2)cc1	20%	62.4%	46.5%	41.3%	16.8%	87.1%	16.8%	26.3%	52.9%	4.79% (active)
O=C(NCCCNc1cc(-c2cn(-c3ccccc3)nc2-c2cccc(O)c2)ccn1)Nc1ccc(F)cc1	26.3%	32.6%	35.3%	24%	21.4%	-11.5% (active)	1.7% (active)	29.2%	-39.4% (active)	-39.4% (active)
Cc1nn(-c2ccc(Br)cc2)c2nc(CCl)[nH]c(=O)c12	103%	102%	104%	98.5%	109%	101%	85.5%	96.9%	-88.8% (active)	103%
CN1C(=O)N(C)C2C1NN=c1s/c(=C\c3ccccn3)c(=O)n12 (stereo not given)	99.1%	99.7%	99.6%	100%	108%	96.6%	93.4%	99.8%	101%	110%
Cn1cc(-c2nn3cc(-c4cccnc4)nc3s2)c2cc(F)ccc21	93.9%	75%	87.8%	71.6%	94.2%	60.5%	70.2%	94.4%	110%	83.2%
c1cncc(-c2cn3nc(-c4c[nH]c5ccccc45)sc3n2)c1	49.9%	-48.5% (active)	72.2%	66%	25.4%	33.8%	2.85% (active)	57.8%	22.5%	44.4%
Oc1ccc(CSc2nnc(-c3ccncc3)n2-c2ccccc2)c2cccnc12	22.4%	50.8%	34%	17%	5.96% (active)	-7.79% (active)	3.95% (active)	25.5%	29.1%	102%
N/C(=N\OC(=O)CSc1nc2ccccc2s1)c1ccc(Cl)cc1	97.7%	98%	101%	88.2%	108%	98%	95%	103%	102%	106%
Cc1cnc2nc(NN)[nH]n12	104%	93.4%	100%	93%	103%	100%	93.1%	99.2%	103%	101%
C#CCOc1ccccc1C(Nc1ccccc1)c1nnnn1C1CCCCC1 (stereo not given)	103%	107%	92.5%	103%	103%	103%	80.1%	96%	88.3%	112%
